Data on 108 compounds can be found in ChEMBL document CHEMBL4513216, “Probing the Open Global Health Chemical Diversity Library for Multistage-Active Starting Points for Next-Generation Antimalarials” (ACS Infect Dis, 2020).

The structures appear in SMILES notation. Hit rate of the full screen: of about 69,000 compounds, about 8,600 (12%) showed an effect of 50% or more. For the sample, strong results were picked, then their nearest neighbours and some compounds at random.

This test relates to Plasmodium berghei. Put plainly: Screen against P. berghei liver stage (PbLuc), transformed with Luciferase, at 10uM. Type of test: functional, HepG2. The conditions noted are these: tested at 10 uM.
As to `CCN(Cc1ccccc1C)S(C)(=O)=O`, the INHIBITION was 5.15%.
For the compound `CC(C)S(=O)(=O)NC(=O)CC(c1ccccc1)C(F)(F)F` (stereo not drawn), the INHIBITION was found to be 31.3%.
For the compound `Cc1csc(C2(NC(=O)NCCN3CCOCC3)CCCC2)n1`, the INHIBITION was determined as 64.5%.
To `COc1ccc(N(C(=O)c2ccc(C)nc2)C(C)C)cc1F` belongs 38%; to `Fc1ccc(C2CCCN2Cc2nc(Cc3ccccc3F)no2)cc1` (stereo not drawn), 25.8%.
Then `Cc1nn(C)c(C)c1CC(=O)NCc1cccnc1OC1CCCC1`, with 29.8%; and `O=C(CS(=O)(=O)Cc1csc(-c2ccc(F)cc2)n1)NCC1CC1`, with 0.991%.
With `CCN1CC(CN(C)Cc2nc(-c3ccc(F)cc3F)oc2C)CC1=O` (stereo not drawn), the INHIBITION was found to be 26.5%.
For the compound `CN1CC[C@H]2[C@H](C[C@@H](CN3CCCC3)N2c2nccs2)C1`, the INHIBITION was 34.5%.
Then `CCN(C(=O)Nc1cc(C)on1)C(C)c1cccc(O)c1` (stereo not drawn), with -2.43%; and `CCc1n[nH]c(C2CN(C(=O)c3cc(C(N)=O)cs3)CCO2)n1` (stereo not drawn), with -15.5%; and `Cc1ccc(C(C)N(C)Cc2nc3c(cnn3C)c(=O)[nH]2)c(C)c1` (stereo not drawn), with 8.315%.
Turning to `Cc1ncc(CNCC(=O)NC2CCCCC2)n1-c1ccccc1`, the INHIBITION is 65%.
`COCCN1C(=O)C2(CCC(C(=O)Nc3ccc(F)cc3)CC2)N=C1C` (stereo not drawn): the INHIBITION came out at 20.1%.
To `c1nc(N2CCOC(Cn3cncn3)C2)c2sccc2n1` (stereo not drawn) belongs 49.4%.
As for `N#CCSCCCN1CCN(C(=O)c2cccc(Cl)c2)CC1`, the INHIBITION was determined as 10.7%.
To `Cc1nccn1CCCn1cncc1-c1ccc2c(c1)CCCN2C` belongs 41.5%.
Then `c1ccc(CCCN2CCCN(c3ncnc4[nH]ccc34)CC2)cc1`, with 52.7%; and `O=S(=O)(NCC1CCN(c2cnccn2)CC1)c1cccs1`, with 25.1%.
For the compound `CC(C)c1cc(C2CCN(C(=O)Cn3cncn3)CC2)[nH]n1`, the INHIBITION is 17%.
To `O=S(=O)(C/C=C/c1ccccc1)Cc1nc(C2CC2)no1` belongs 45%; to `CCOc1c(CNCCCn2ccnc2)cc(Cl)cc1OC`, -9.2%.
Then `COc1ccccc1CN1CCC(c2nn(CCN)c3nccnc23)C1` (stereo not drawn), with 52%; and `COCC(=O)N1CCC2(CC1)CC(N1CCOCC1)c1ccc(C)cc12` (stereo not drawn), with -24.8%; and `CS(=O)(=O)NC1CCN(Cc2ccc(OCc3ccccn3)cc2)CC1`, with -1.83%.
Consider `O=C(CCc1nnc(-c2ccccc2)o1)N1CCN(CC2CC2)CC1`, for which the INHIBITION is -17%.
Turning to `COCC1COCCC12CCN(CCc1ccccc1)CC2` (stereo not drawn), the INHIBITION is recorded as 2.3%.
Take `O=S(=O)(c1ccccc1)N1CCC2(CCCN2Cc2cccnc2)C1` (stereo not drawn): the INHIBITION is listed as 55.5%.
Then `O=C(O)c1ccc(N2CCC(Oc3cccc(F)c3)CC2)nc1`, with 32.2%; and `CCOc1ccccc1-n1c(CNC)n[nH]c1=O`, with -63.8%.
With `Cn1ccc(C2CCCCCN2C(=O)c2cccnc2)n1` (stereo not drawn), the INHIBITION was -1.16%.
As to `CC(O)C1CCN(C(=O)CCOc2ccccc2F)CC1` (stereo not drawn), the INHIBITION is recorded as -17.8%.
Then `O=C(CN1CCCC1)Nc1c2c(cc3c1CCC3)CCC2`, with -3.47%.
To `CC(Cn1ccnc1)NC(=O)N(C)Cc1ccc2c(c1)OCO2` (stereo not drawn) belongs 7.12%; to `CCN(CC)Cc1cc(C(=O)N2CC(C)(C)[C@@](C)(O)C2)c(C)o1`, 35.7%.
On to `Cc1ccc(Nc2ncnc3c2CCN(CC2CCOC2)CC3)cc1` (stereo not drawn), for which the INHIBITION came out at 29.8%.
For the compound `O=C(c1cscn1)N1CC[C@H]2[C@@H]1CCC(=O)N2c1ccccc1`, the INHIBITION is on record as 55.5%.
Then `CC(Cn1cncn1)Nc1ccc(-c2nccn2C)nn1` (stereo not drawn), with 9.91%; and `CC(C)Cc1noc(CN2CCN(CCOc3ccc(Cl)cc3)CC2)n1`, with 79.9%.
To `Cc1ccccc1OCC(=O)N1CCCC(CNS(C)(=O)=O)C1` (stereo not drawn) belongs -3.8%.
To `CCOc1cc(CNC(=O)NC2CC=CC2)ccc1OC(F)F` belongs 23.9%; to `CN1CCC2(Cc3ccccc3CN(C(=O)CCN)C2)C1` (stereo not drawn), 40%; to `COc1cc(CN[C@@H]2COC[C@H]2Cc2cc(C)no2)cc(OC)c1`, 40%.
Consider `CN1CC(=O)N(c2ccccc2)CC12CCN(CCO)C2` (stereo not drawn), for which the INHIBITION is on record as 41.3%.
Consider `CN1CCN(C(=O)c2[nH]nnc2Nc2ccccc2F)CC1`, for which the INHIBITION is recorded as 5.18%.
As for `CCC(CNC(=O)c1ccco1)N1CCc2ccccc2C1` (stereo not drawn), the INHIBITION is 51.4%.
To `COCCCNC(=O)CN(C)C(=O)c1cc2cc(C)ccc2nc1C` belongs 5.885%.
To `N#Cc1ccccc1N1CCCN(CC(=O)Nc2ccc(Cl)cn2)CC1` belongs 37.7%; to `O=C(CSc1ccccc1)N1C[C@@H]2CC[C@H]1CN(Cc1ccncc1)C2`, 10.4%.
To `N#Cc1cccc(C(=O)NC2CCc3c(ccc(=O)n3CC3CC3)C2)c1` (stereo not drawn) belongs -19.2%; to `Cc1cnn(CC2CN(Cc3noc(C4CC4)n3)CCO2)c1` (stereo not drawn), -12.2%.
Take `CC(C)c1nc(S(=O)(=O)N(C)c2cc(F)ccc2F)c[nH]1`: the INHIBITION is reported as 23.3%.
To `O=C(N1CCOCC1)N1C[C@H]2CN(Cc3nccs3)C[C@H]2C1` belongs 34.6%.
Then `COc1cccc(CN2CCCC(c3cc(C(N)=O)[nH]n3)C2)c1` (stereo not drawn), with -7.31%; and `CCc1cc(=O)n(CCNC(=O)Nc2ccc(OC(F)(F)F)cc2)cn1`, with 28%; and `O=C1[C@@H]2CCN(Cc3ccncc3)C[C@@H]2OCCN1c1ccccc1`, with 55.2%.
As to `Cc1cc(C)cc(OCC(O)CN2CCN(c3nccs3)CC2)c1` (stereo not drawn), the INHIBITION stood at 53.4%.
With `CNC(=O)CN1CCN(C(=O)c2ccn(C)c(=O)c2)CC1`, the INHIBITION is given as -7.31%.
For the compound `CC(NC(=O)c1ccoc1)c1ccc2c(c1)CCC(=O)N2` (stereo not drawn), the INHIBITION stood at -6.14%.
Turning to `CCCc1nc(N2CCCC(C)C2)c2c(n1)c(C)nn2CC` (stereo not drawn), the INHIBITION worked out at 66.5%.
With `O=C(NCCc1ccccc1)N1C[C@@H]2C[C@H](C(=O)N3CCCC3)[C@H](C1)O2`, the INHIBITION worked out at 57.1%.
In the case of `CCn1nccc1CN(C)C(=O)Cn1cc2c(n1)c(C)nn2CC`, the INHIBITION is given as 35%.
Then `Cc1nnc(C(C)N2CCc3[nH]c4ccc(Cl)cc4c3C2)o1` (stereo not drawn), with 61.3%; and `Cn1cc(C(=O)Nc2cccc(Oc3ccncc3)c2)ccc1=O`, with 51.5%.
To `COc1ccc(CCNC(=O)Cn2ncc3c2c(C)nn3C)cc1` belongs 28.4%.
To `O=C1CCCN1CCCC(=O)N1CCCCC1c1ccc(F)cc1` (stereo not drawn) belongs 74.9%; to `Cc1cc(C)nc(NC2CCN(CCOC(C)C)CC2)n1`, 43.9%; to `CC(C)N1CCO[C@@H]2CN(C(=O)NCc3ccccc3)CC[C@@H]2C1`, 32.1%.
For `Cc1ccc(CN(C)C(=O)CN2CCCCC2Cn2cncn2)o1` (stereo not drawn), the INHIBITION turned out to be 40.5%.
In the case of `Cc1sc2ccccc2c1S(=O)(=O)NCCNC(=O)C(C)C`, the INHIBITION was determined as -35%.
With `O=C(c1cc(C2CC2)[nH]n1)N1CCN(Cc2ccsc2)CC1`, the INHIBITION is reported as 36.4%.
Take `CC(=O)NC1CCN(c2cnc(C3CCNCC3)cn2)CC1`: the INHIBITION is reported as 18.3%.
To `c1cncc(OCc2n[nH]c3c2CN(Cc2cccs2)C3)c1` belongs 51.2%.
As to `CN(C)CCn1c(=O)oc2ccc(NC(=O)N3CCCCCC3)cc21`, the INHIBITION was 17.5%.
To `Cc1cccc(OCC(O)CN2CCC(c3ccn[nH]3)CC2)c1` (stereo not drawn) belongs 42%; to `CC(C)Nc1nc2c(c(NC3CC3)n1)CN(C(=O)c1ccnnc1)CC2`, 65.9%.
With `CNC(=O)Cn1ccc2ccc(NC(=O)C(C)CSC)cc21` (stereo not drawn), the INHIBITION stood at 29.6%.
Then `CC(C)(C)CC(=O)N1[C@@H](c2ccco2)[C@@H](CO)C[C@]12CCCCNC2=O`, with 22.2%.
Then `NC1CCCCN(Cc2cc(-c3ccccc3OC(F)(F)F)no2)C1` (stereo not drawn), with 79.7%; and `Cc1csc(C2(NCc3nnc(-c4ccco4)o3)CCCC2)n1`, with 32.9%; and `CN(CC1CC1)S(=O)(=O)c1ccc(C(F)(F)F)cc1C#N`, with 47.2%.
As to `COc1cc(N2C[C@H]3CCN(CCN4CCCC4)C[C@H]3C2)ncn1`, the INHIBITION worked out at 52.6%.
Then `CC(Cc1cccnc1)Nc1ncnc2cccc(F)c12` (stereo not drawn), with -3.43%.
To `CCC1CN(C)c2ccccc2CN1C(=O)c1c[nH]c(=O)cc1C` (stereo not drawn) belongs 28.7%.
Then `CC(C)N1CC[C@H]2[C@H](C[C@@H](Cn3cncn3)N2c2nccs2)C1`, with 0.71%; and `CC(NCc1cnc(N2CCOCC2)s1)c1ccc(Cl)s1` (stereo not drawn), with -19.1%; and `Cn1ncc2c1CCCN(C(=O)C1CC1)C2`, with 24.69%.
For the compound `CCN1CCOC(CNCc2csc(C)n2)C1` (stereo not drawn), the INHIBITION was found to be -65.3%.
Then `Cc1noc2nc(C3CCN(Cc4ccccn4)CC3)cc(C(F)F)c12`, with 47.1%.
On to `COc1ccc(CNc2c(C)nn(C(C)C)c2C)cc1OC`, for which the INHIBITION is given as 62.8%.
To `CCn1nccc1CNC(=O)C1CCCO1` (stereo not drawn) belongs 17%; to `O=C1NCCCN1Cc1nc(-c2ccc(N3CCCCC3)cc2)no1`, 26.4%; to `Cc1cc(N2CCN(C3CCSCC3)CC2)n2nc(C)c(C)c2n1`, 51.4%.
`CCc1ccc(CNC(=O)NCc2nnc3n2CCC3)s1`: the INHIBITION is recorded as 25.1%.
With `CN1C(=O)C2(NC(=O)c3ccccc3O2)c2ccccc21` (stereo not drawn), the INHIBITION was determined as 34%.
With `CC(=O)Nc1ccc(-c2ccccc2CCN)cc1`, the INHIBITION is on record as -2.43%.
To `CCC(NC(=O)c1cccc(N2CCCC2=O)c1)c1ccc(OC)cc1` (stereo not drawn) belongs 52.6%.
To `CCOc1ccc(CNCc2cccnc2N(C)C)cc1` belongs 39.7%.
To `Cc1nsc(C(=O)NCCc2ccccc2)n1` belongs -67.9%; to `O=C(NCc1ccccc1)N1CCc2ncnc(NC3CC3)c2CC1`, 40.3%; to `O=C(NC1CC1)N1CCc2ccc(=O)n(CCN3CCCC3)c2CC1`, 61.5%.
As for `Cc1nc(N2CCCC2)ncc1-c1cc(O)n2ncnc2n1`, the INHIBITION was determined as 16.8%.
Then `COC(=O)c1cccc(C(=O)N(C)Cc2cccc(O)c2)c1`, with 7.44%; and `O=C(NCCn1cccc1)C1CCCOC1` (stereo not drawn), with 39.8%.
Then `CN(C)CCN1CCCC12CCN(C(=O)c1ccoc1)CC2`, with -44.2%; and `O=C(CC1CC1)N1CCC(O)(CN2CCN(c3ccccc3)CC2)C1` (stereo not drawn), with 17.4%.
With `CCC(=O)N1CCCC(Cn2cc(-c3ccc(F)cc3)nn2)C1` (stereo not drawn), the INHIBITION came to -14.2%.
`Cc1ccnc(NC(=O)c2cnc(C3CCCNC3)cn2)c1` (stereo not drawn): the INHIBITION was 37.35%.
